Sampled rows, rich in hits. Any-hit rate of the full collection: about 4.2%.
CHOP inhibitor – CHOP inhibition in unfolded protein response; CHO-K1 CHOP-promoter luciferase, tunicamycin-induced, 15-18 h; inhibition, % at 10 µM; hit rate 3.8% among 220,000; AID 2732;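 active = compounds that reduced the stress-induced luciferase reporter signal by more than about 70% of percent inhibition, limit read from the data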
S1P4 ag – agonists of human S1P4 receptor; O95977; S1P4-expressing cell line, agonist reporter assay; activation, % at 4.98 µM; hit rate 0.35% among 220,000; in the data active = activation above about 11%
Target sequence (O95977 whole entry, looked up): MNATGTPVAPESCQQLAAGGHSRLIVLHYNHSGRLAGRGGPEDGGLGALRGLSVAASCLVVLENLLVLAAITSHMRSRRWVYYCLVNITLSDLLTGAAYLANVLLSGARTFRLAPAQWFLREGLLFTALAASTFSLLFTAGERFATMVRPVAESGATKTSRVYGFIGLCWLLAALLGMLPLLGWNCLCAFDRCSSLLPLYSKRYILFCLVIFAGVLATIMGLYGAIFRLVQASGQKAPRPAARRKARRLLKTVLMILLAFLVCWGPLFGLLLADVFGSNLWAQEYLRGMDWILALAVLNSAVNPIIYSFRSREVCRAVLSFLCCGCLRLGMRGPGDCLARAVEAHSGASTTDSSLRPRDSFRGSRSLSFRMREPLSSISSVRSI
S1P4 antag – antagonists of human S1P4 receptor; S1P4-expressing cells, antagonist mode, reporter read-out; hit rate 0.26% among 220,000; O95977; inhibition, % at 4.98 µM; in the data active = inhibition above about 29%
Hsp70 act – Hsp70 transcriptional activation, primary screen | HeLa Hsp70 promoter luciferase reporter, luminescence; scaled: vehicle 0, proteasome-inhibitor control 100% | activation, % at 10 µM | hit rate 0.04% among 200,000 | AID 1203;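 active = activation above the mean across all tested compounds plus 3 SD, cutoff set per campaign, cut at about 5.5% in these data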
CHOP confirm – confirmation of CHOP induction inhibitors. shares compounds with CHOP inhibitor. CHO-CHOP promoter luciferase reporter, tunicamycin-induced, luminescence. inhibition, % at 10 µM. hit rate 45% among 2,100;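 active = mean of three repeat readings of reporter signal inhibition above a set limit, cut at about 70% in these data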
Of the large screens only hits and unclear results are named; the others gave an inactive call (follow-up assays come after a bar, where shown).

COc1ccc(/C=N/n2c(N)nc(-c3ccccc3)c2-c2ccccc2)cc1	CHOP inhibitor 104.4 | CHOP confirm inactive
CNc1oc(-c2ccc(C)cc2)nc1P(=O)(c1ccccc1)c1ccccc1	CHOP inhibitor 106.6 | CHOP confirm inactive
Cc1ccc(NC(=O)CCCC(=O)O)c(Br)c1	none
O=c1c(Cl)c(Cl)cnn1Cc1nnc(-c2ccccc2Br)o1	CHOP inhibitor 104.2 | CHOP confirm 122.1
CCOc1ncccc1C(=O)OCc1ccc(Cl)cc1	none
CC1CCN(c2nc3ccc(C(=O)O)cc3s2)CC1	CHOP inhibitor 96.7 | CHOP confirm 108.4
COc1ccc(/C=N/NC(=O)c2nc(Cl)c(Cl)c(N)c2Cl)cc1COc1ccc(F)cc1F	CHOP inhibitor 100.5 | CHOP confirm inactive

High-throughput results from PubChem.
